Experimental data published in PubChem BioAssay AID720488 (Milwaukee Institute for Drug Discovery, 2013).
About 960 (6%) of roughly 16,000 compounds were called active. The entries come from a sample that favours actives as a whole. Unmarked numbers belong to inactive results.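 The calls were made as follows: active = compound fluorescence over control fluorescence at most 0.8, a quencher, or at least a set upper limit, an enhancer; inactive = ratio between 0.8 and the set upper limit.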

Assay: fluorescence interference in NS3h DNA assay – biochemical, ChemBridge library, Cy5 readout, artefact control for HCV NS3 helicase inhibitor project (AID 720488)
Conditions: Cy5-dT15 DNA with NS3h, at 100 µM, actives lie on both sides, signal over control mean, under 1 quenches

Which fluorescence interference ratio does the source give for Cc1c(N2C(=O)S/C(=C\c3ccc(N(C)C)cc3)C2=O)c(=O)n(-c2ccccc2)n1C here?
Its fluorescence interference ratio is 1.02.

Which fluorescence interference ratio does the source give for O=c1oc2cc(OC/C=C/c3ccccc3)ccc2c2ccccc12 here?
The fluorescence interference ratio was 1.11.

Which fluorescence interference ratio does the source give for O=C(NC(=S)Nc1ccc2oc(-c3ccc(Br)cc3)nc2c1)c1ccco1 here?
Its fluorescence interference ratio is 1.09.

With CC(C)Oc1ccc(/C=C(/NC(=O)c2ccccc2)C(=O)Nc2ccccc2)cc1 as the molecule, how does the fluorescence interference ratio read?
Its fluorescence interference ratio is 1.01.

With Cc1cccc(N2C(=O)S/C(=C/c3ccc(N(C)C)cc3)C2=O)c1 as the molecule, how does the fluorescence interference ratio read?
Its fluorescence interference ratio is 0.733 (active).

With CC(=O)COc1ccc2c(-c3ccccc3)cc(=O)oc2c1 as the molecule, how does the fluorescence interference ratio read?
Its fluorescence interference ratio is 0.969.

For O=[N+]([O-])c1ccc(N2CCN(S(=O)(=O)c3ccccc3)CC2)cc1N1CCOCC1, which fluorescence interference ratio is on record?
Its fluorescence interference ratio is 1.11.

With O=C(NC(NC(=O)C(c1ccccc1)c1ccccc1)c1ccc(F)cc1)C(c1ccccc1)c1ccccc1 as the molecule, how does the fluorescence interference ratio read?
The fluorescence interference ratio was 1.07.

For O=C(Nc1ccc([N+](=O)[O-])cc1)C1CC(=O)N(c2ccc(Cl)cc2)C1 (stereo not given), which fluorescence interference ratio is on record?
The fluorescence interference ratio was 0.885.

For Cc1ccc(C(=O)Nc2cccc(-c3nc4ccccc4o3)c2C)cc1, which fluorescence interference ratio is on record?
The fluorescence interference ratio was 0.985.

For O=C(NCCN1CCN(S(=O)(=O)c2ccccc2)CC1)C(=O)Nc1ccc(Br)cc1, which fluorescence interference ratio is on record?
Its fluorescence interference ratio is 1.01.

For C=CCc1ccccc1OCCn1cc(/C=C2/SC(=S)N(CC)C2=O)c2ccccc21, which fluorescence interference ratio is on record?
Its fluorescence interference ratio is 1.05.

With COc1ccccc1CN1CCN(C(=O)c2ccc([N+](=O)[O-])cc2)CC1 as the molecule, how does the fluorescence interference ratio read?
Its fluorescence interference ratio is 1.03.

Which fluorescence interference ratio does the source give for Cc1cc(OCC(=O)Nc2c(C)cccc2C)ccc1Cl here?
Its fluorescence interference ratio is 0.96.

For O=C(c1ccc(Cl)cc1)N1N=C(c2ccc(F)cc2)CC1(O)C(F)(F)F (stereo not given), which fluorescence interference ratio is on record?
Its fluorescence interference ratio is 0.933.

For O=C(CCN1C(=O)/C(=C/c2cccs2)SC1=S)NC12CC3CC(CC(C3)C1)C2, which fluorescence interference ratio is on record?
Its fluorescence interference ratio is 0.998.

Which fluorescence interference ratio does the source give for CC(=O)c1cccc(NC(=O)c2ccc(N(Cc3ccc(Cl)cc3)S(C)(=O)=O)cc2)c1 here?
Its fluorescence interference ratio is 0.635 (active).

Which fluorescence interference ratio does the source give for CC(C)(C)c1ccccc1OCC(O)CN1CCCC1 (stereo not given) here?
Its fluorescence interference ratio is 1.05.

Which fluorescence interference ratio does the source give for CCOC(=O)CSc1nnc(-c2cccc(Br)c2)o1 here?
The fluorescence interference ratio was 1.15.

For CCC(=O)NC(N)=Nc1nc(C)c2cc(C)cc(C)c2n1, which fluorescence interference ratio is on record?
The fluorescence interference ratio was 1.11.

Which fluorescence interference ratio does the source give for CCOC(=O)c1ccc(NC(=O)CN(c2cccc([N+](=O)[O-])c2)S(=O)(=O)c2ccccc2)cc1 here?
Its fluorescence interference ratio is 0.663 (active).

With COC(=O)c1c(C)oc2ccc(OCC(=O)c3ccccc3)cc12 as the molecule, how does the fluorescence interference ratio read?
Its fluorescence interference ratio is 0.818.

With C=CC[n+]1c(-c2ccc(OC)cc2)csc1Nc1cccc(C)c1C as the molecule, how does the fluorescence interference ratio read?
The fluorescence interference ratio was 1.2 (active).

With Cc1ccc(NC(=O)c2ccc(NC(=O)c3ccc(Cl)cc3Cl)cc2)cc1 as the molecule, how does the fluorescence interference ratio read?
The fluorescence interference ratio was 0.959.

With O=C1/C(=C\c2cccc(Br)c2)SC(=S)N1c1cccc(C(F)(F)F)c1 as the molecule, how does the fluorescence interference ratio read?
The fluorescence interference ratio was 0.626 (active).

With O=C1/C(=C\c2cn(Cc3ccccc3F)c3ccccc23)SC(=S)N1c1ccc([N+](=O)[O-])cc1 as the molecule, how does the fluorescence interference ratio read?
Its fluorescence interference ratio is 0.998.

For Cc1cc(C(=O)N2CCN(c3cccc(Cl)c3)CC2)ccc1[N+](=O)[O-], which fluorescence interference ratio is on record?
The fluorescence interference ratio was 0.957.

With O=C(COc1ccccc1Cl)Nc1ccc(O)cc1C(=O)O as the molecule, how does the fluorescence interference ratio read?
Its fluorescence interference ratio is 1.

For O=C(NCC1OCCc2ccccc21)C(c1ccccc1)c1ccccc1 (stereo not given), which fluorescence interference ratio is on record?
Its fluorescence interference ratio is 1.08.

With CCOc1cccc2c1NC(C)(C)c1sn(-c3ccccc3)c(=S)c1-2 as the molecule, how does the fluorescence interference ratio read?
Its fluorescence interference ratio is 0.947.

For COc1ccc(Br)cc1/C=C1/SC(=S)N(c2cccc(C(F)(F)F)c2)C1=O, which fluorescence interference ratio is on record?
The fluorescence interference ratio was 0.773 (active).

For CCCCOC(=O)CCN1C(=O)/C(=C/c2ccc3c(c2)OCO3)SC1=S, which fluorescence interference ratio is on record?
Its fluorescence interference ratio is 0.998.

With Oc1cccc(Nc2nc(-c3ccc(Br)cc3)cs2)c1 as the molecule, how does the fluorescence interference ratio read?
Its fluorescence interference ratio is 0.941.

Which fluorescence interference ratio does the source give for O=C(/C=C/c1ccccc1)NC(=S)Nc1ccc([N+](=O)[O-])cc1 here?
Its fluorescence interference ratio is 1.02.

For O=C1NC(=O)C(=Cc2cc([N+](=O)[O-])cc(Br)c2O)C(=O)N1, which fluorescence interference ratio is on record?
The fluorescence interference ratio was 0.895.

For O=C(CN1C(=O)c2ccc([N+](=O)[O-])cc2C1=O)Nc1cc(Cl)ccc1C(=O)O, which fluorescence interference ratio is on record?
The fluorescence interference ratio was 0.984.

Which fluorescence interference ratio does the source give for NCCCCNc1ccc([N+](=O)[O-])cc1 here?
Its fluorescence interference ratio is 0.959.

For CSc1ccccc1NC(=O)CSc1nc2ccccc2o1, which fluorescence interference ratio is on record?
The fluorescence interference ratio was 0.737 (active).

Which fluorescence interference ratio does the source give for Cc1ccc(S(=O)(=O)N2CCN(Cc3ccc(F)cc3)CC2)cc1 here?
Its fluorescence interference ratio is 0.977.

Which fluorescence interference ratio does the source give for CCC(=O)Nc1ccccc1C(=O)N1CCN(Cc2ccccc2)CC1 here?
The fluorescence interference ratio was 0.994.

With CC1=C(C(=O)OC(C)C)C(c2ccc(Cl)c(Cl)c2)N2C(=O)CCSC2=N1 (stereo not given) as the molecule, how does the fluorescence interference ratio read?
Its fluorescence interference ratio is 0.92.

For COc1ccc(N(CC(=O)Nc2ccc(C(C)C)cc2)S(=O)(=O)c2ccc(C)cc2)c(OC)c1, which fluorescence interference ratio is on record?
Its fluorescence interference ratio is 1.04.

Which fluorescence interference ratio does the source give for CCOC(=O)c1ccc(NC2C=CS(=O)(=O)C2)cc1 (stereo not given) here?
Its fluorescence interference ratio is 0.986.

For CCN(CC)c1ccc(NC(=O)/C(=C\c2ccccc2)NC(C)=O)cc1, which fluorescence interference ratio is on record?
Its fluorescence interference ratio is 1.28 (active).

Which fluorescence interference ratio does the source give for CC(=O)Nc1ccc(N2C(=O)C3C4CC(=O)C(c5ccccc54)C3C2=O)cc1 (stereo not given) here?
The fluorescence interference ratio was 0.654 (active).

Which fluorescence interference ratio does the source give for Cc1ccc(OCC(=O)NC(C)C)cc1 here?
Its fluorescence interference ratio is 1.11.

For CCN1C(=O)/C(=C\c2ccc(OCc3ccccc3Cl)cc2)SC1=S, which fluorescence interference ratio is on record?
The fluorescence interference ratio was 0.997.

Which fluorescence interference ratio does the source give for O=C(CSc1ccc(Cl)cc1Cl)Nc1cccc([N+](=O)[O-])c1 here?
Its fluorescence interference ratio is 0.897.

For O=C(NC(=S)Nc1ccc2oc(-c3cccnc3)nc2c1)c1ccc(Cl)cc1, which fluorescence interference ratio is on record?
Its fluorescence interference ratio is 0.998.

With CCN1C(=O)/C(=C\c2cn(Cc3ccc(F)cc3)c3ccccc23)SC1=S as the molecule, how does the fluorescence interference ratio read?
Its fluorescence interference ratio is 1.07.

For O=C(O)CC1S/C(=N\N=C/c2ccccc2O)N(c2ccc(O)cc2)C1=O (stereo not given), which fluorescence interference ratio is on record?
The fluorescence interference ratio was 1.05.

With COc1ccc2c(c1)-c1c(ssc1=S)C(C)(C)N2C(=O)COc1ccccc1 as the molecule, how does the fluorescence interference ratio read?
The fluorescence interference ratio was 0.931.

For CS(=O)(=O)N1CCN(C(=O)Cc2ccccc2)CC1, which fluorescence interference ratio is on record?
Its fluorescence interference ratio is 0.765 (active).

With COCCCNC(=O)C(=O)NCCc1ccc(OC)c(OC)c1 as the molecule, how does the fluorescence interference ratio read?
The fluorescence interference ratio was 0.956.

For CC(=O)OC(OC(C)=O)c1ccc([N+](=O)[O-])s1, which fluorescence interference ratio is on record?
The fluorescence interference ratio was 0.829.
